Reference: PubChem BioAssay AID1159580 (chemical genetic matrix, 2015)
The whole screen tested about 5,500 compounds, of which about 2,000 (36%) were called active. Inconclusive results (about 18%) are left out. Rule as the data show it: active = normalized growth mostly below about 0.91 (no sharp cut-off); inconclusive = no clear call, values can overlap the other calls; inactive = mostly above about 0.92. Some of the results follow.

Assay: chemical genetic growth profiling, strain panel (AID 1159580);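 also: tested at 20 µM; growth read once vehicle control cultures reached saturation at 30 °C; 1 = growth at the plate median or of vehicle wells; lower values mean less growth of the strain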
Details: S. cerevisiae deletion strains, growth OD
[1] = locus YAL013W, strain DEP1, active compounds read low
[2] = locus YBR229C, strain ROT2, active compounds read low
[3] = locus YDL101C, strain DUN1, active compounds read low
[4] = locus YDR150W, strain NUM1, active compounds read low
[5] = locus YEL061C, strain CIN8, active compounds read low
[6] = locus YGR078C, strain PAC10, active compounds read low
[7] = locus YHR030C, strain SLT2, active compounds read low
[8] = locus YHR087W, strain rtc3, active compounds read low
[9] = locus YJR043C, strain POL32, active compounds read low
[10] = locus YJR075W, strain HOC1, active compounds read low
[11] = locus YLR039C, strain RIC1, active compounds read low
[12] = locus YLR058C, strain SHM2 (second series), active compounds read low
[13] = locus YLR085C, strain ARP6, active compounds read low
[14] = locus YLR262C, strain YPT6, active compounds read low
[15] = locus YML094W, strain GIM5, active compounds read low
[16] = locus YMR219W, strain ESC1, active compounds read low
[17] = locus YMR263W, strain SAP30, active compounds read low
[18] = locus YNL153C, strain GIM3, active compounds read low
[19] = locus YNL298W, strain CLA4 (second series), active compounds read low
[20] = locus YNL322C, strain KRE1, active compounds read low
[21] = locus YNR030W, strain Alg12, active compounds read low
[22] = locus YOL006C, strain TOP1, active compounds read low
[23] = locus YPL055C, strain LGE1, active compounds read low
[24] = locus YPL241C, strain CIN2, active compounds read low
[25] = locus YPR135W, strain CTF4, active compounds read low

Measured: normalized growth

Cc1ccc(NC(=S)NNC(C)(C)C)cc1
inactive: [1] 0.991 | [2] 0.963 | locus YCL061C, strain MRC1, active compounds read low 0.972 | [3] 0.971 | [4] 0.898 | [6] 0.997 | [7] 0.721 | [8] 1.01 | [9] 0.99 | [10] 1.06 | [12] 1 | [16] 1.01 | [17] 1.03 | locus YNL128W, strain TEP1, active compounds read low 0.94 | [18] 0.955 | [20] 1.02 | [23] 0.894 | [24] 0.913
active: [5] 0.838 | [11] 0.654 | [13] 0.488 | [14] 0.795 | [15] 0.827 | [19] 0.675 | [21] 0.787 | [22] 0.193 | [25] 0.646

COC(=O)c1sccc1OC(=O)c1c(F)cccc1F
inactive: [1] 0.963 | [2] 0.974 | [3] 0.908 | [4] 0.939 | [5] 1.01 | [6] 0.955 | [7] 0.726 | [8] 1.02 | [9] 0.981 | [10] 0.97 | locus YKL190W, strain CNB1, active compounds read low 0.989 | [11] 0.841 | [12] 0.961 | [13] 0.891 | [14] 0.914 | [15] 0.981 | [16] 0.955 | [17] 0.974 | locus YMR307W, strain GAS1, active compounds read low 0.975 | [18] 0.99 | [19] 0.912 | [20] 0.96 | [21] 0.979 | [22] 0.884 | [23] 0.97 | [24] 0.926 | [25] 0.768
